The text below walks through data of PubChem BioAssay.

Several values for one entry are separate records, joined by “and”; a condition that tells them apart may be missing. Identical values can stand only once. Inconclusive results are not listed. For part of these data: Measured potencies and affinities stand elsewhere. Activity calls are given as the source filed them. Unless noted, the rule behind the calls is not given here.

Test [1] can be described thus: antimalarial activity against Dd2 strain (AID 2302;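 active = growth inhibition above 50% at the single 2 µM test dose, taken to imply half-maximal potency below 2 µM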;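 note: 0% = DMSO untreated growth and 100% = chloroquine plus artemisinin killed control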). The following applies: P. falciparum Dd2 in RBCs, LDH growth readout, 72 h; at 2 µM; stronger effect = higher value.
The nature of test [2]: human hepatoma cell viability loss – ATP luminescence, cytotoxicity control for P. falciparum antimalarial project, primary screen (AID 2303;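 active = inhibition above 50%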;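 note: 0% = DMSO wells and 100% = digitonin-killed cells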). The conditions noted are these: HepG2 viability, 24-48 h, at 10 µM, stronger effect = higher value.
Test [3] has as its target L-lactate dehydrogenase (Plasmodium falciparum (isolate CDC / Honduras)) (UniProt Q27743). Put plainly: PfLDH activity inhibition – cell lysate, 3D7 strain, counter-screen for P. falciparum growth inhibition project (AID 2304).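 Note: 0% = vehicle and 100% = reference inhibitor.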 The following applies: P. falciparum 3D7 crude extract, LDH APAD/NBT absorbance; at 2 µM; stronger effect = higher value. A general note: A counterscreen serves to expose hits that act by an unwanted route or on another target.

A short description of test [4]: inhibition of 3D7 malaria parasite growth – strain 3D7 (AID 2306).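 Note: 0% = DMSO wells and 100% = chloroquine plus artemisinin control wells.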 The following applies: P. falciparum 3D7 erythrocytic growth, LDH absorbance, 72 h; at 2 µM; stronger effect = higher value.
Test [5] is described as follows: compounds altering circadian rhythm period length – cell-based, LOPAC library, luminescence reporter (AID 2774).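 Note: values are relative to mean of DMSO wells on each plate.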 The conditions noted are these: circadian reporter cells, at 7 µM, actives lie on both sides.
Test [6] has as its system Hepatitis C virus NS3 helicase. Put plainly: blockers of NS3h binding to ssDNA – biochemical, fluorescence polarization, LOPAC1280 library, primary screen (AID 687035; in the data active = inhibition above about 37%). The following applies: Purified HCV NS3 helicase, Cy5-dT15 ssDNA binding fluorescence polarization; stronger effect = higher value; concentration not given here.
A short description of test [7]: compounds altering Cy5-DNA-NS3h complex signal – biochemical, LOPAC1280, artefact control for HCV NS3 helicase inhibitor project (AID 687037). The following applies: Cy5-DNA-NS3h complex fluorescence interference counterscreen.
Test [8] addresses Calcium-dependent protein kinase 1 (Plasmodium falciparum (isolate 3D7)) (UniProt P62344). Briefly: PfCDPK1 kinase inhibitors, biochemical, TCAMS library (AID 1159585; cut-off not given, nearly all actives have IC50 up to about 0.98 µM;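 note: inhibitors leave more ATP so luminescence rises with inhibition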). The following applies: recombinant PfCDPK1, Kinase-Glo ATP depletion luminescence. For orientation: Kinase-Glo measures the ATP left after a reaction by luminescence.
For test [9], the target named is Plasmodium falciparum protein kinase 6 (PK6, PF3D7_1337100) (UniProt Q8IDW1). Briefly: PfPK6 kinase inhibitors, biochemical, TCAMS library (AID 1159586). The conditions noted are these: recombinant PfPK6, Kinase-Glo ATP depletion luminescence.
Plasmodium falciparum protein kinase 6 (PK6, PF3D7_1337100), sequence (Q8IDW1 1-305): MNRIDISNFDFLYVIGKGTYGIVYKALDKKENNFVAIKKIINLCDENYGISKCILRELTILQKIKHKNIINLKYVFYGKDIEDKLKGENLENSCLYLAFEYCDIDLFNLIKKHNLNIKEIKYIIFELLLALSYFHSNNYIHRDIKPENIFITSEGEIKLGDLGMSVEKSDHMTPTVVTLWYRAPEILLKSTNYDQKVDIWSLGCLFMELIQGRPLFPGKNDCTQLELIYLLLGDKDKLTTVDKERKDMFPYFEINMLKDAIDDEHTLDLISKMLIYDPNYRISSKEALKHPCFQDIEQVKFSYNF
The target of test [10] is Protein kinase 7 (PK7), Plasmodium falciparum 3D7 (PF3D7_0213400) (UniProt Q7YTF7). Briefly: inhibition of Plasmodium PK7 catalytic activity – biochemical, TCAMS antimalarial set, Kinase-Glo luminescence (AID 1159587). The conditions noted are these: recombinant PfPK7, Kinase-Glo ATP depletion luminescence.
Protein kinase 7 (PK7), Plasmodium falciparum 3D7 (PF3D7_0213400), sequence (Q7YTF7 1-343): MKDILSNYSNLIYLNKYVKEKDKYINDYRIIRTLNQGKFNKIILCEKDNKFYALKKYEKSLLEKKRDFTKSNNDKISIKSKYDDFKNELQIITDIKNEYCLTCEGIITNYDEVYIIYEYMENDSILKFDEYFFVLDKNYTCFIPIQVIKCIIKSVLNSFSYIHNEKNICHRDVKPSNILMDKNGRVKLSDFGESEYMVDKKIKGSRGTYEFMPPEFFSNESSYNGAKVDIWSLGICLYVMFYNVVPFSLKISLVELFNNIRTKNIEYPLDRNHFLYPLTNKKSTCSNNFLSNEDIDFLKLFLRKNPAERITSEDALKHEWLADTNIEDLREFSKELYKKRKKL
The target in test [11] is Calcium-dependent protein kinase 4 (Plasmodium falciparum (isolate 3D7)) (UniProt Q8IBS5). Put plainly: PfCDPK4 kinase inhibitors, biochemical, TCAMS library (AID 1159588; cut-off not given, nearly all actives have IC50 up to about 0.91 µM). The following applies: recombinant PfCDPK4, Kinase-Glo ATP depletion luminescence.
Calcium-dependent protein kinase 4 (Plasmodium falciparum (isolate 3D7)), sequence (Q8IBS5 whole entry, looked up): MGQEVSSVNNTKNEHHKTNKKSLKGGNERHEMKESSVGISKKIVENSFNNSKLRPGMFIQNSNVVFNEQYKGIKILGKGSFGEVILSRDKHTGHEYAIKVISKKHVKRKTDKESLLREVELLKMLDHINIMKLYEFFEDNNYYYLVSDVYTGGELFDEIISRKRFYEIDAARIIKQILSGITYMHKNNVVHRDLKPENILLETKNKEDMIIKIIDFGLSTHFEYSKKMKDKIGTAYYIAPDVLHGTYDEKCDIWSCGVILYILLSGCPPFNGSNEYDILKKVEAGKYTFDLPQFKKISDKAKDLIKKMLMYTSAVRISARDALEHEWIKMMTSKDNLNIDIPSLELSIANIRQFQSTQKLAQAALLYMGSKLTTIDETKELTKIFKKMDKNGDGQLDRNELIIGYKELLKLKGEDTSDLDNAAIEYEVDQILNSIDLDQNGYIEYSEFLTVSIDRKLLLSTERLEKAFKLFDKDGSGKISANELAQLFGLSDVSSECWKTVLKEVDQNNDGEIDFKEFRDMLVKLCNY
Test [12] has as its system Aerobactin synthetase IucA (Klebsiella pneumoniae). Put plainly: inhibition of K. pneumoniae IucA enzyme – biochemical, Tocris library, absorbance (AID 1345561).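 Note: 100% = enzyme without compound and 0% = no enzyme.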 The following applies: purified IucA enzyme assay, absorbance (OD) read-out; stronger effect = lower value;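 tested at 8 µM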.
Test [13] in a line: viability loss in pontine glioma line – cell-based, SU-DIPG-XIII, MIPE4.0, CellTiter-Glo, qHTS, dose response (AID 1347061; cut-off not given, nearly all actives have AC50 up to about 37 µM;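 note: cells exposed to compound for 48 hours before readout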). The following applies: CellTiter-Glo ATP luminescence. Background: In ATP-based viability assays light output follows the ATP content of the culture.
Test [14] can be described thus: viability loss in pontine glioma line – cell-based, JHH-DIPG-1, MIPE4.0, CellTiter-Glo, qHTS, dose response (AID 1347062; cut-off not given, nearly all actives have AC50 up to about 27 µM;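 for AC50: cells exposed to compound for two days before readout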). The conditions noted are these: JHH-DIPG-1 viability, CellTiter-Glo ATP luminescence.
A short description of test [15]: viability loss with induced miR-34 in A549 – imaging, A549 dox-inducible miR-34, nuclei and caspase counts, primary screen (AID 1347080;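 active = compounds whose cell count with miR-34 switched on is under 0.7 times the count with it off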). The following applies: A549 miR-34 inducible, Hoechst nuclei count, 48 h.
The nature of test [16]: MELAS cybrid and Rieske KO viability enhancers – cell-based, MELAS cybrids, Rieske KO mouse fibroblasts, CellTiter-Glo, primary screen (AID 1508586;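 active = mean z-score across replicates of 1.96 or higher in either the MELAS or the Rieske mutant cell line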;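 note: z relative to plate mean and SD of compound and empty wells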). The following applies: low glucose.
The nature of test [17]: galactose survival enhancers in mitochondrial complex I cybrids – cell-based, galactose medium, ATP luminescence, primary screen (AID 1645843;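 active = z-score of at least 1.8 in each of two replicates, scored against plate mean and spread of sample wells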;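 note: positive z means more ATP and so rescue of galactose-driven cybrid death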). The following applies: complex I mutant cybrid cells, 72 h, stronger effect = higher value.
Test [18] can be described thus: viability loss in pontine glioma line – cell-based, SU-DIPG-XVII, MIPE5.0, CellTiter-Glo, qHTS, dose response (AID 1347060; cut-off not given, nearly all actives have AC50 up to about 26 µM;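 note: cells exposed to compound for 48 hours before viability readout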). The following applies: CellTiter-Glo ATP luminescence.
Test [19] is described as follows: viability loss in pontine glioma line – cell-based, SU-DIPG-IV, MIPE4.0, CellTiter-Glo, qHTS, dose response (AID 1347063; cut-off not given, nearly all actives have AC50 up to about 30 µM;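 note: compound exposure lasted 48 hours before the viability readout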). The conditions noted are these: CellTiter-Glo ATP luminescence.
Test [20] in a line: viability loss in pontine glioma line – cell-based, SU-DIPG-XXV, MIPE5.0, CellTiter-Glo, qHTS, dose response (AID 1347065; cut-off not given, nearly all actives have AC50 up to about 26 µM;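 note: cells exposed to compound for 48 hours before ATP readout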). The following applies: CellTiter-Glo ATP luminescence.
Test [21] in a line: JHH-DIPG-1 glioma cell viability, MIPE5.0 library, CellTiter-Glo luminescence, qHTS (AID 1347067; cut-off not given, nearly all actives have AC50 up to about 26 µM;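 note: cells exposed to compound for 48 hours before readout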). The conditions noted are these: JHH-DIPG-1 glioma viability, CellTiter-Glo ATP luminescence.
Test [22] can be described thus: growth inhibition of DIPG cells – cell-based, MIPE5.0 library, qHTS (AID 1347068; cut-off not given, nearly all actives have IC50 up to about 30 µM;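 note: cells exposed to compound for 48 hours before viability readout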). The conditions noted are these: SU-DIPG-XXV viability.
The mark [23] stands for this setting: stronger effect = lower value, cell number ratio, induced over uninduced.
The mark [24] stands for this setting: measured here: relative caspase fold change +Dox/-Dox.
[25] abbreviates: measured here: total cells with miR-34 induction, stronger effect = lower value.
Where [26] appears, read: measured here: total cells without miR-34 induction.
[27] abbreviates: MELAS cybrid survival, CellTiter-Glo 48 h, stronger effect = higher value.
[28] abbreviates: Rieske KO mouse fibroblast survival, CellTiter-Glo 72 h.

L-lactate dehydrogenase (Plasmodium falciparum (isolate CDC / Honduras)), sequence (Q27743 whole entry, looked up): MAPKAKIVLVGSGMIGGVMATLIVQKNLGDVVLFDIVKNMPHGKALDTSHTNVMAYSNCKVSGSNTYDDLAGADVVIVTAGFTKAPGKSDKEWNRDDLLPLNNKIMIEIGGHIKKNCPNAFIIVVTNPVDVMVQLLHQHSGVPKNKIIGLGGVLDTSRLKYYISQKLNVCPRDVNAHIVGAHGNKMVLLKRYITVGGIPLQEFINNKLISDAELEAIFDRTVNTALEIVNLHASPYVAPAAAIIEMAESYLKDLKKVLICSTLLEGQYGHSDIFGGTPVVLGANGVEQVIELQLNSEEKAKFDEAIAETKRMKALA
Calcium-dependent protein kinase 1 (Plasmodium falciparum (isolate 3D7)), sequence (P62344 whole entry, looked up): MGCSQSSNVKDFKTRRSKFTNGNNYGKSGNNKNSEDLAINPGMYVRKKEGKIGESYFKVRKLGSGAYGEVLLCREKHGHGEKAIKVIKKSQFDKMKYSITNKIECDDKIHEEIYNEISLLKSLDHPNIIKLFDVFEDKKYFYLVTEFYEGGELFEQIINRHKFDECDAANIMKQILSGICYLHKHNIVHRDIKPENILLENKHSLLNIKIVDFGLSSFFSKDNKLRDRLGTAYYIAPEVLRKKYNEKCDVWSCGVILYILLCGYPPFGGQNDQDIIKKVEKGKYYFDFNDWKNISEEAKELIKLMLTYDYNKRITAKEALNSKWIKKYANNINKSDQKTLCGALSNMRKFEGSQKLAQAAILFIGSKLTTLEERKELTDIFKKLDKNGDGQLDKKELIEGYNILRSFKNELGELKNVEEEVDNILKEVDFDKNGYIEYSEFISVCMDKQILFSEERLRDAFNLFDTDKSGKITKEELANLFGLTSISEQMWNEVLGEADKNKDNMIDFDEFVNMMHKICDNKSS

With `OC(CN1CCN(c2cccc(Cl)c2)CC1)C(c1ccccc1)c1ccccc1` (stereo not given), the growth inhibition in [1] is 4% (inactive); in test [4] it was 85% (active). Also, the inhibition was -2% (inactive) in [2], -2% (inactive) in test [3] and -4% (inactive) in test [6]. The period change in [5] is -0.085 h (inactive). The fluorescence ratio (interference) in test [7] was 0.9 (inactive). The outcome in test [8], in test [9], in [10], in [11] and in test [14] was inactive. The remaining activity in test [12] was 112% (inactive). For the same compound, in test [13], the AC50 was 23.5 µM (active). Further, the fold change was 0.897 (inactive) and 1 (inactive) in test [15] (setting [23]); 0.676 and 0.73 in test [15] (setting [24]). Besides, the cell count in test [15] (setting [25]) was 8580 and 6630; in [15] (setting [26]), 9570 and 6630. The z-score in test [16] (setting [27]) is -0.304 (inactive); in test [16] (setting [28]), 0.565; in test [17], -0.82 (inactive).
For `COc1c(C2CCN(CCCCNC(=O)c3noc(-c4ccc(C#N)cc4)n3)CC2)ccc2c1CCCC2`, the growth inhibition is -2% (inactive) in test [1] and 99% (active) in [4]. The inhibition in test [2] is 32% (inactive); in [3], -1% (inactive). Also, the result in test [8], in test [9], in test [10] and in test [11] was inactive.
Turning to `COc1cc2c(Nc3ccc(NC(=O)c4ccccc4)cc3)ncnc2cc1OCCCN1CCOCC1`, the growth inhibition was 93% (active) in test [1] and 99% (active) in [4]. The inhibition in [2] is 14% (inactive); in test [3] it was 5% (inactive). The result in test [8], in test [9], in [10] and in test [11] was inactive. The remaining activity in [12] was 94.5% (inactive). For the same compound, the concentration at half-maximal activity (AC50) in test [18] was 4.68 µM (active); in test [14], 20.9 µM (active); in test [19], 18.7 µM (active); in [20], 1.32 µM (active); in test [21], 20.9 µM (active). In addition, in [22], the IC50 is 8.33 µM (active). Also, the fold change in [15] (setting [23]) is 1.01 (inactive) and 1.03 (inactive); in test [15] (setting [24]), 1 and 1.45. The cell count in [15] (setting [25]) was 1920 and 4040; in test [15] (setting [26]), 1900 and 3920. Moreover, the figures for the z-score in test [16] (setting [27]), in test [16] (setting [28]) and in test [17] were -0.661 (inactive), 0.628 and -0.64 (inactive), respectively.
`Cc1noc(C)c1-c1ccc2c(Nc3ccccc3C(C)(C)C)c(C(=O)NCc3ccc(OC(C)C)cc3)cnc2c1`: the growth inhibition is 98% (active) in test [1] and 100% (active) in test [4]. Moreover, the inhibition in test [2] was -3% (inactive); in test [3], 0% (inactive). Further, the outcome in [8], in test [9], in test [10] and in test [11] was inactive.
As for `CCCS(=O)(=O)N1CCC(CO)(Cc2ccccc2C(F)(F)F)CC1`, the figures for the growth inhibition in [1] and in [4] were 57% (active) and 97% (active), respectively. Further, the values for the inhibition in test [2] and in [3] were -1% (inactive) and -2% (inactive), respectively. Besides, the result in test [8], in test [9], in test [10] and in [11] was inactive.
With `O=C(Nc1cccc(CN2CCCN(Cc3ccc(O)cc3)CC2)c1)c1cccc(Cl)c1`, the growth inhibition in test [1] is 41% (inactive); in test [4], 96% (active). The values for the inhibition in test [2] and in test [3] were 10% (inactive) and 5% (inactive), respectively. In addition, the result in test [8], in test [9], in test [10] and in test [11] was inactive.

By inhibition is commonly meant the drop in the measured response relative to a control, in per cent. The remaining activity is the signal under treatment as a percentage of the control signal. For orientation: AC50 means the concentration at which the activity in the assay is half-maximal. Usually IC50 stands for the midpoint of a concentration-inhibition curve.
